Measurements as given in paper PMC7862700, “An all-to-all approach to the identification of sequence-specific readers for epigenetic DNA modifications on cytosine”.

Key:
Assay in all cases: DAPPL (digital affinity profiling via proximity ligation, sequencing); 10 mM Tris-HCl pH 7.5, 50 mM NaCl, 1 mM DTT, 4% glycerol, room temperature, 30 min; GST-TFs on glutathione beads, 16-mer random dsDNA library, 0.1% formaldehyde crosslink after washing; high values mean tight binding
FLI1 = molecular target: T1, FLI1 (Homo sapiens, UniProt Q01543 1-452); conditions: protein: recombinant; tags: N-terminal GST; dsDNA, one strand shown
T1 sequence: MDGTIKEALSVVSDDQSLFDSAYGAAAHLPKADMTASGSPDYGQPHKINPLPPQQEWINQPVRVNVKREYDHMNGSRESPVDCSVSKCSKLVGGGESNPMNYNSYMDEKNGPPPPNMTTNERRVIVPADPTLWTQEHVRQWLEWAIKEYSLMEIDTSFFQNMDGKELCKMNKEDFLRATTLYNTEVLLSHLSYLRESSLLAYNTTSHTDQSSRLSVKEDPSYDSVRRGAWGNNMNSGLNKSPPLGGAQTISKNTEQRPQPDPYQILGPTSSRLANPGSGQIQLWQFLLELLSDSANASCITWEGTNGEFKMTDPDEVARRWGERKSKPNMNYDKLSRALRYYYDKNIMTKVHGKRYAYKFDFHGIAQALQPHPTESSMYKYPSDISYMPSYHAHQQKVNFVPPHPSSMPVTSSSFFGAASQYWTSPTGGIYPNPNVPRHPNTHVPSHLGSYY
Summary of the method: (§1)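 Pools of DNA-barcoded human transcription factors, expressed in yeast as GST fusions on glutathione beads and combined with a tag-only sample, were incubated with 200 nmole of a 16-mer random double-stranded DNA library. Incubation took 30 min at room temperature in Tris/NaCl/DTT/glycerol buffer and was followed by washing, 0.1% formaldehyde crosslinking, proximity ligation (BsaI/T4 ligase, 1 h, 37 °C), PCR amplification and sequencing on an Illumina NextSeq500. Binding signal is the ratio of a hexamer's read frequency for a factor to its frequency for the tag-only sample.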

ELK1 = molecular target: T2, ELK1 (Homo sapiens, UniProt P19419 1-428); conditions: protein: recombinant; tags: N-terminal GST; dsDNA, one strand shown
T2 sequence: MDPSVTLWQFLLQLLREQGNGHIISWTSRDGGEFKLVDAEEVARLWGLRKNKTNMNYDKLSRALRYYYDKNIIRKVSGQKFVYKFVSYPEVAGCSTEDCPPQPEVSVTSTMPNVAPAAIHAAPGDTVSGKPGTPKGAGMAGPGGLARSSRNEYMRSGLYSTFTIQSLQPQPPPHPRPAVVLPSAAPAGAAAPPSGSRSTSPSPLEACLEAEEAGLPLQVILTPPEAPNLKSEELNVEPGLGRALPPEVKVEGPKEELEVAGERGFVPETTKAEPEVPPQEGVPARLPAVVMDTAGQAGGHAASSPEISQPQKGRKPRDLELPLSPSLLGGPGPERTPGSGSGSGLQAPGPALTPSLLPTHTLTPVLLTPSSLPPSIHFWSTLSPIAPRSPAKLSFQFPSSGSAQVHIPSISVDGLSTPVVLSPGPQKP
Summary of the method: as §1

GABPA = molecular target: T3, GABPA (Homo sapiens, UniProt Q06546 1-454); conditions: protein: recombinant; tags: N-terminal GST; dsDNA, one strand shown
T3 sequence: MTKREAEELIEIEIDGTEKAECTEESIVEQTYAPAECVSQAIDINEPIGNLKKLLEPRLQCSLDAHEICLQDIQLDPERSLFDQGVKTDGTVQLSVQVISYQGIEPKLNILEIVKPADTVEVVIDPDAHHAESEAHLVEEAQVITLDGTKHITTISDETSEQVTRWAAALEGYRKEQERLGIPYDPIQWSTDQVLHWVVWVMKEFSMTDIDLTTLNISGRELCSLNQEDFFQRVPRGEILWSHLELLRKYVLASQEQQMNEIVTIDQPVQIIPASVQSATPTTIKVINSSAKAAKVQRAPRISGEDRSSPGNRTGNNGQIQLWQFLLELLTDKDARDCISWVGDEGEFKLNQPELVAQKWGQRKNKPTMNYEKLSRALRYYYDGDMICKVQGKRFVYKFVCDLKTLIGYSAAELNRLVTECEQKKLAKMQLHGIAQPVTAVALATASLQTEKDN
Summary of the method: as §1

ERG = molecular target: T4, ERG (Homo sapiens, UniProt P11308 1-479); conditions: protein: recombinant; tags: N-terminal GST; dsDNA, one strand shown
T4 sequence: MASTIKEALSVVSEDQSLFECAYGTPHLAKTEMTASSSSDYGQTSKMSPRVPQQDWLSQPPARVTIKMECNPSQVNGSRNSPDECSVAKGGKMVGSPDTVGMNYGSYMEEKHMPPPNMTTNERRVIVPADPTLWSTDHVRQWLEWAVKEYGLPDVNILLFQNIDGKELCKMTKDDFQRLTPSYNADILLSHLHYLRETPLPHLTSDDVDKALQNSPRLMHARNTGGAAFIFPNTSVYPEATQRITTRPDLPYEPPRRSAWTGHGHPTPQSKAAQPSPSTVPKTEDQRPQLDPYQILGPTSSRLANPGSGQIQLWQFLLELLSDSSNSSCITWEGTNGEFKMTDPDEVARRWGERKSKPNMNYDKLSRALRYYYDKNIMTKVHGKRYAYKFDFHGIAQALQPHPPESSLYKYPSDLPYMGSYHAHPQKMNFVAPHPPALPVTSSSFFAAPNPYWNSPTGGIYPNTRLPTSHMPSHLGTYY
Summary of the method: as §1

ELF1 = ELF1 (Homo sapiens, UniProt P32519 1-619); conditions: protein: recombinant; tags: N-terminal GST; dsDNA, one strand shown
Chain of ELF1 (P32519 whole entry): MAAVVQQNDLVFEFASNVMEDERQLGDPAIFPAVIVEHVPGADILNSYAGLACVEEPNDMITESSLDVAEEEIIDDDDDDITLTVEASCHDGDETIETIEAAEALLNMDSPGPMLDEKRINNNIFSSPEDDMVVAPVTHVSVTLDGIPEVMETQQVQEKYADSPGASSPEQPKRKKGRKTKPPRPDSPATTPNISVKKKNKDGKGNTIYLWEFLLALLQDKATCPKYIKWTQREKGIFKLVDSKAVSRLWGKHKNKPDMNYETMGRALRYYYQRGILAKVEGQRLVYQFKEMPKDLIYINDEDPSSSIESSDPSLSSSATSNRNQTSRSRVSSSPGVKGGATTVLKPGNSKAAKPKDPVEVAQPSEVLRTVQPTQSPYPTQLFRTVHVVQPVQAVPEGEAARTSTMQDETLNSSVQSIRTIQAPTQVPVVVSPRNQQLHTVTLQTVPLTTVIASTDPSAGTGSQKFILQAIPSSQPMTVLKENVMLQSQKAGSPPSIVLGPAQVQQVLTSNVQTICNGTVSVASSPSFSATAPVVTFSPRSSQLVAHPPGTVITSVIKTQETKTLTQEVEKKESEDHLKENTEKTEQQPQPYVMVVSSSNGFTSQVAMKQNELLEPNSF
Summary of the method: as §1

EHF = molecular target: T5, EHF (Homo sapiens, UniProt Q9NZC4 1-300); conditions: protein: recombinant; tags: N-terminal GST; dsDNA, one strand shown
T5 sequence: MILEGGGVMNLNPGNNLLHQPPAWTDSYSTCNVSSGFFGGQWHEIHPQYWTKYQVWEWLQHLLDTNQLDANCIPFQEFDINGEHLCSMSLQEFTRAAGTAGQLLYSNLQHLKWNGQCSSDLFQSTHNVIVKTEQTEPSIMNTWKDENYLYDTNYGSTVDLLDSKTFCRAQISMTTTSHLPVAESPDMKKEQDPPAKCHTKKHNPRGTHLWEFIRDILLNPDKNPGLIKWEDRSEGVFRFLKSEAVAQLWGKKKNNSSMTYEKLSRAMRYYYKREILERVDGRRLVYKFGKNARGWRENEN
Summary of the method: as §1

SPI1 = SPI1 (Homo sapiens, UniProt P17947 1-270); conditions: protein: recombinant; tags: N-terminal GST; dsDNA, one strand shown
Summary of the method: as §1

SPIB = SPIB (Homo sapiens, UniProt Q01892 1-262); conditions: protein: recombinant; tags: N-terminal GST; dsDNA, one strand shown
Chain of SPIB (Q01892 whole entry): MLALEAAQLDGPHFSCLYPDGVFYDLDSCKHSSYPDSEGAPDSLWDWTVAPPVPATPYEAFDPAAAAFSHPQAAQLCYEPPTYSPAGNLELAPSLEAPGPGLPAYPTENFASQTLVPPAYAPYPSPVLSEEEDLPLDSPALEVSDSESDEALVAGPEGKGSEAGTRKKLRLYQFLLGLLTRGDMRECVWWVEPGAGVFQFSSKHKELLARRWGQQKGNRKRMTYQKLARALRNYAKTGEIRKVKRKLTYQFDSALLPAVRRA
Summary of the method: as §1

ELK3 = molecular target: T6, ELK3 (Homo sapiens, UniProt P41970 1-407); conditions: protein: recombinant; tags: N-terminal GST; dsDNA, one strand shown
T6 sequence: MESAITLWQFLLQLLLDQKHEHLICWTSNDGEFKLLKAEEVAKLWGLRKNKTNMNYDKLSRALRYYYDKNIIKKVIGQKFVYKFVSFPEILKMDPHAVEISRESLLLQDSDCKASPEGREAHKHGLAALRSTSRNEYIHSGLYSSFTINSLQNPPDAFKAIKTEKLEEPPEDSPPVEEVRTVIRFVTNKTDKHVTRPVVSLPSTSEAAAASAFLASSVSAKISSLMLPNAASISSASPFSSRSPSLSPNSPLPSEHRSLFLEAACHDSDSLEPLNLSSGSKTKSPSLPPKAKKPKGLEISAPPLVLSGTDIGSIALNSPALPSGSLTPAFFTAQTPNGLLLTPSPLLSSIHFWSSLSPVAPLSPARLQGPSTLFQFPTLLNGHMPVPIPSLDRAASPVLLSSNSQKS
Summary of the method: as §1

FEV = molecular target: T7, FEV (Homo sapiens, UniProt Q99581 1-238); conditions: protein: recombinant; tags: N-terminal GST; dsDNA, one strand shown
T7 sequence: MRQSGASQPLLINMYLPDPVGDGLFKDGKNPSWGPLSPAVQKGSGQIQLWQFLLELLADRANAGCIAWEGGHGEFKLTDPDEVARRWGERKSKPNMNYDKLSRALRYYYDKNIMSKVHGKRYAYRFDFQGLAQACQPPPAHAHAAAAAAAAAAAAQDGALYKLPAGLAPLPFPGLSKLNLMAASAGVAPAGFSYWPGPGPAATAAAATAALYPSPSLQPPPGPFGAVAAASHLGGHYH
Summary of the method: as §1

ETV5 = ETV5 (Homo sapiens, UniProt P41161 1-510); conditions: protein: recombinant; tags: N-terminal GST; dsDNA, one strand shown
Chain of ETV5 (P41161 whole entry): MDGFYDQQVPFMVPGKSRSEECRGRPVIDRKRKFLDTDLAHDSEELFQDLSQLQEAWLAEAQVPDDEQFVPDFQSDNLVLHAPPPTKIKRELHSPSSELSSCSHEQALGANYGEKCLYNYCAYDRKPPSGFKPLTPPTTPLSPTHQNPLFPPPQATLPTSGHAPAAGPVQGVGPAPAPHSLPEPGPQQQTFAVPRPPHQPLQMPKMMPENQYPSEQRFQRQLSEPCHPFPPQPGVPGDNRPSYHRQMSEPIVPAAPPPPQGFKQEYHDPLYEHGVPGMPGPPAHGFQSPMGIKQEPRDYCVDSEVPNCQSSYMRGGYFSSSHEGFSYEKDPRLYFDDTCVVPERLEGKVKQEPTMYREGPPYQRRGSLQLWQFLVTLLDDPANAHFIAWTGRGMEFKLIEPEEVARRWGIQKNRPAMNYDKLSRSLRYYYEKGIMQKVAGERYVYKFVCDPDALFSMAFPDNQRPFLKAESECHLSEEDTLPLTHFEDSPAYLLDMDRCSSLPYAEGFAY
Summary of the method: as §1

HSF1 = HSF1 (Homo sapiens, UniProt Q00613 1-529); conditions: protein: recombinant; tags: N-terminal GST; chain copies: 3; dsDNA, one strand shown
Chain of HSF1 (Q00613 whole entry): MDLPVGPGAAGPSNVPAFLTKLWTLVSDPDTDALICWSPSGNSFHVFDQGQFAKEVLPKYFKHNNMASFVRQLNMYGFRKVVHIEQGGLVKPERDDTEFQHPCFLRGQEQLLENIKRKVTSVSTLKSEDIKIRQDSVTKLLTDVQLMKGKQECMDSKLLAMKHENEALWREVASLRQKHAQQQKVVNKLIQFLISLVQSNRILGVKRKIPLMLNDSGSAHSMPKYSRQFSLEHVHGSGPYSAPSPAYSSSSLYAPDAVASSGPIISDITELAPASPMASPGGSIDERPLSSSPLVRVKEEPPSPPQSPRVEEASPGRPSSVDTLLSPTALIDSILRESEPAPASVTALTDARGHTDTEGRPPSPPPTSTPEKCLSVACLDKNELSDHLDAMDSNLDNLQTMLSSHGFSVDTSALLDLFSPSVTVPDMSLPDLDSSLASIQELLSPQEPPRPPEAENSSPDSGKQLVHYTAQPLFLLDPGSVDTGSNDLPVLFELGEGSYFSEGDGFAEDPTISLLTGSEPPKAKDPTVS
Summary of the method: as §1

SPIC = molecular target: T8, SPIC (Homo sapiens, UniProt Q8N5J4 1-248); conditions: protein: recombinant; tags: N-terminal GST; dsDNA, one strand shown
T8 sequence: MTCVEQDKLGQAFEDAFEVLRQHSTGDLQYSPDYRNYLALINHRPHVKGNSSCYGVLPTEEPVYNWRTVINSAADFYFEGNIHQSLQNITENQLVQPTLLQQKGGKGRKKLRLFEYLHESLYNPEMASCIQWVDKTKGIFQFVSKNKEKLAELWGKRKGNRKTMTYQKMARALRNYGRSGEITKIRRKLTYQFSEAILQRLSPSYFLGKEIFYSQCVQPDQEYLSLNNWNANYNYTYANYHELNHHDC
Summary of the method: as §1

ELF4 = ELF4 (Homo sapiens, UniProt Q99607 1-663); conditions: protein: recombinant; tags: N-terminal GST; dsDNA, one strand shown
Chain of ELF4 (Q99607 whole entry): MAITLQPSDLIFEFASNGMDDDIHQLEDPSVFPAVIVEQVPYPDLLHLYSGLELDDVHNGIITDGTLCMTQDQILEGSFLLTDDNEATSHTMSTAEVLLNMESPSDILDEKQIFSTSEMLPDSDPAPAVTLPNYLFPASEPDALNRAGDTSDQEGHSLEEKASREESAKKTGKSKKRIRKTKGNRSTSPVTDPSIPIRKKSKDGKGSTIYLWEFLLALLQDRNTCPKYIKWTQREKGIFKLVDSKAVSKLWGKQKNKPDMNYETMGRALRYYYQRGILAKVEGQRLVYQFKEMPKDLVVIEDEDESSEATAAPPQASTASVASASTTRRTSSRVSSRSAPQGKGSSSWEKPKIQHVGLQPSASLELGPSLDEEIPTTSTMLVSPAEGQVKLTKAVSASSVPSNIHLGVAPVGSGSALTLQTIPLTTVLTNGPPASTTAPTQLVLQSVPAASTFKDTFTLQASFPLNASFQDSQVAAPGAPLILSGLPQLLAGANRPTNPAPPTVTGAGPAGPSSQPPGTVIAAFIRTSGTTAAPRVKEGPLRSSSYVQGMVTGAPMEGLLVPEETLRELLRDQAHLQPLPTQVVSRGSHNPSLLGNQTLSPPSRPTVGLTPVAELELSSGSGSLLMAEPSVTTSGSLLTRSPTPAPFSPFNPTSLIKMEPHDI
Summary of the method: as §1

ELK4 = molecular target: T9, ELK4 (Homo sapiens, UniProt P28324-2 1-405); conditions: protein: recombinant; tags: N-terminal GST; dsDNA, one strand shown
T9 sequence: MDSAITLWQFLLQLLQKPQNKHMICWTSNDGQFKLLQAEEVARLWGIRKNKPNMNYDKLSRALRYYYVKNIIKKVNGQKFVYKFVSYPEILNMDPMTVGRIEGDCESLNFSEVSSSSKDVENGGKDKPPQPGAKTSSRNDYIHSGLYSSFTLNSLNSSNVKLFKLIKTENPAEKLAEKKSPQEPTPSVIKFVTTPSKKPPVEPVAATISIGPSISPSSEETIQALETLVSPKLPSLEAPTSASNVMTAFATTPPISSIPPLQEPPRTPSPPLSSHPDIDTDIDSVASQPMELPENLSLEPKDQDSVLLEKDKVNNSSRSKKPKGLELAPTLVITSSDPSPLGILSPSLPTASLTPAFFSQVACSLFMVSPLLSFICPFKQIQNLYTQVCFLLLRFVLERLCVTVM
Summary of the method: as §1

ETV2 = molecular target: T10, ETV2 (Homo sapiens, UniProt O00321 1-342); conditions: protein: recombinant; tags: N-terminal GST; dsDNA, one strand shown
T10 sequence: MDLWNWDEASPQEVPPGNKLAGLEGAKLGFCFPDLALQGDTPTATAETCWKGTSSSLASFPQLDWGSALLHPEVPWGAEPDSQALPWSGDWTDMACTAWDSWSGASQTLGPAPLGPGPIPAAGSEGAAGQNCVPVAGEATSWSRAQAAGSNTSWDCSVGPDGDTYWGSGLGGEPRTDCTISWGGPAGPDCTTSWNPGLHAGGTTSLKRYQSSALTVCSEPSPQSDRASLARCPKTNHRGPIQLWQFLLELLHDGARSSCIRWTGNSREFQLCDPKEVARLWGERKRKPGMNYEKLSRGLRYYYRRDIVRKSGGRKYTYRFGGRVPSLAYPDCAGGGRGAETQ
Summary of the method: as §1

ELF3 = molecular target: T11, ELF3 (Homo sapiens, UniProt P78545 1-371); conditions: protein: recombinant; tags: N-terminal GST; dsDNA, one strand shown
T11 sequence: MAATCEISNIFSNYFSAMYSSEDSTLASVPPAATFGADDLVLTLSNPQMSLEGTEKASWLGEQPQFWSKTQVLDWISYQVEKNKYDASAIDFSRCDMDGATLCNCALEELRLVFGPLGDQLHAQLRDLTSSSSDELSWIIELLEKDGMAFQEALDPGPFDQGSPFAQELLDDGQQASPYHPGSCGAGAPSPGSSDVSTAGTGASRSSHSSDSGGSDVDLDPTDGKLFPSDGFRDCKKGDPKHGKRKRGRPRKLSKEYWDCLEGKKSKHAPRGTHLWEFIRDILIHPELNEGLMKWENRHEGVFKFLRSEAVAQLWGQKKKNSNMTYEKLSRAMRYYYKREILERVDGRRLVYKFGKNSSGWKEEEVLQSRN
Summary of the method: as §1

CRX = CRX (Homo sapiens, UniProt O43186 1-299); conditions: protein: recombinant; tags: N-terminal GST; dsDNA, one strand shown
Chain of CRX (O43186 whole entry): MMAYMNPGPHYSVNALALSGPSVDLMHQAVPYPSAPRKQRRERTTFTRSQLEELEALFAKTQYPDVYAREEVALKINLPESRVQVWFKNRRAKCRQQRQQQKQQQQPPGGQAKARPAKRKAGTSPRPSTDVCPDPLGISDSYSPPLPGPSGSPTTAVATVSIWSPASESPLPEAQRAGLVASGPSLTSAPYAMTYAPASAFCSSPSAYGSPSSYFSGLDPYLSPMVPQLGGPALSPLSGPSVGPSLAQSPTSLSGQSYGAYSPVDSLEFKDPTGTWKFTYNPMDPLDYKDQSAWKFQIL
Summary of the method: as §1

ETV1 = ETV1 (Homo sapiens, UniProt P50549 1-477); conditions: protein: recombinant; tags: N-terminal GST; dsDNA, one strand shown
Chain of ETV1 (P50549 whole entry): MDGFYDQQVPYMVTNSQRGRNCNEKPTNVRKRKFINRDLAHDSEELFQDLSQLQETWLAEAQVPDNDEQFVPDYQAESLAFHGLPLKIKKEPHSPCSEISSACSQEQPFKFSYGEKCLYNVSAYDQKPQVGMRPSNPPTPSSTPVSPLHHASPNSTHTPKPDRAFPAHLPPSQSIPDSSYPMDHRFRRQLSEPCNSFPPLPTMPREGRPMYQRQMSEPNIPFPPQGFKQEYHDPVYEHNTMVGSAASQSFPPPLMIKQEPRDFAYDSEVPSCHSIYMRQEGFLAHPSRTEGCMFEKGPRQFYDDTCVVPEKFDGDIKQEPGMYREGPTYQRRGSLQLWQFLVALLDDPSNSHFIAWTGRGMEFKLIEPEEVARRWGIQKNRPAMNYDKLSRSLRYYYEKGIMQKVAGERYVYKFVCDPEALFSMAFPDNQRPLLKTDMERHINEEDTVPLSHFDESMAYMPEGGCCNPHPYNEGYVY
Summary of the method: as §1

TCTGAT was tested, and the binding signal (FLI1) was 1.15 fold enrichment (6-mer frequency, TF over GST control), the binding signal (ELK1) was 1.21 fold enrichment (6-mer frequency, TF over GST control) and the binding signal (GABPA) was 1.29 fold enrichment (6-mer frequency, TF over GST control). The binding signal (ERG) was 1.1 fold enrichment (6-mer frequency, TF over GST control), the binding signal (ELF1) was 1.27 fold enrichment (6-mer frequency, TF over GST control) and the binding signal (EHF) was 1.25 fold enrichment (6-mer frequency, TF over GST control). For the same sequence, the binding signal (SPI1) was 1.11 fold enrichment (6-mer frequency, TF over GST control), the binding signal (SPIB) was 1.31 fold enrichment (6-mer frequency, TF over GST control) and the binding signal (ELK3) was 1.14 fold enrichment (6-mer frequency, TF over GST control). The binding signal (FEV) was 1.18 fold enrichment (6-mer frequency, TF over GST control), the binding signal (ETV5) was 1.23 fold enrichment (6-mer frequency, TF over GST control) and the binding signal (HSF1) was 1.28 fold enrichment (6-mer frequency, TF over GST control). For the same sequence, the binding signal (SPIC) was 1.26 fold enrichment (6-mer frequency, TF over GST control), the binding signal (ELF4) was 1.24 fold enrichment (6-mer frequency, TF over GST control) and the binding signal (ELK4) was 1.19 fold enrichment (6-mer frequency, TF over GST control). The binding signal (ETV2) was 1.11 fold enrichment (6-mer frequency, TF over GST control), the binding signal (ELF3) was 1.17 fold enrichment (6-mer frequency, TF over GST control) and the binding signal (CRX) was 1.55 fold enrichment (6-mer frequency, TF over GST control). For the same sequence, the binding signal (ETV1) was 1.15 fold enrichment (6-mer frequency, TF over GST control).
